Screening results from PubChem BioAssay.
A selection: hits, their analogues and other compounds. The true share with any hit is near 4.1%.
ssDAF-12 act – activators of S. stercoralis DAF-12 nuclear receptor; HEK293 ssDAF-12/GRIP1 lit1-tk-luc reporter, luminescence; % of 3 µM dafachronic acid response; activation, % at 6.8 µM; 370,000 tested, 1% active;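 active = activation above the mean over all tested compounds plus 3 SD, cut at about 0.9% in these data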;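 also: 0% = DMSO-only wells and 100% = 3 µM delta7-dafachronic acid wells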
DAX1 inh-1 – inhibitors of human orphan nuclear receptor DAX1 (NR0B1); P51843; HEK293 Gal4-DAX1 luciferase reporter, luminescence; inhibition, % at 6.75 µM; 340,000 tested, 0.99% active; AID 504766;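 active = inhibition above the mean over all tested compounds plus 3 SD, cut at about 4.2% in these data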;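 also: 0% = DAX1-transfected cells with DMSO and 100% = empty-vector control cells with DMSO; inhibition shows as a rise in luminescence from relieved DAX1 repression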
Target sequence (P51843 207-470 limits assumed): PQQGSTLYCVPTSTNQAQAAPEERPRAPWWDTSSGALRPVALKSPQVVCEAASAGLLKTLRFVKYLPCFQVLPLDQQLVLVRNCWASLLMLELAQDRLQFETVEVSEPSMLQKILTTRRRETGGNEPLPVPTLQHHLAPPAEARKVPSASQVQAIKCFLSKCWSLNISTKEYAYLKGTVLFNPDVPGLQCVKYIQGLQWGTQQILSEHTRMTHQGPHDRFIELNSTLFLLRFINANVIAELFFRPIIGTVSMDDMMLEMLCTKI
hcDAF12 agonist – activates DAF-12 receptor from parasite H. contortus | HEK293 hcDAF-12 lit1-tk-luc reporter, luminescence; 0% DMSO, 100% Δ7-dafachronic acid | activation, % at 6.8 µM | 370,000 tested, 1.4% active;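 active = activation above the mean of all tested compounds plus 3 SD, cut at about 5.5% in these data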;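 also: 100% = response to 3 µM Δ7-dafachronic acid high control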
DAX1 inh-2 – inhibitors of DAX1 repression of SF-1 activated StAR promoter | inhibition, % at 6.8 µM | 370,000 tested, 1.1% active | HEK293T StAR-luciferase reporter, SF-1/DAX-1 repression relief;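 active = inhibition above the mean over all tested compounds plus 3 SD, cut at about 3.6% in these data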;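 also: 0% = DAX-1 cells with DMSO and 100% = cells lacking DAX-1 with DMSO; higher inhibition means more luminescence from relief of DAX-1 repression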
hgDAF-12 ag – activates the H. glycines DAF-12 receptor ligand-binding domain. HEK293 GAL4-hgDAF12 UAS-luciferase reporter, agonist luminescence; normalized to butyrate control. activation, % at 6.8 µM. 370,000 tested, 1.8% active;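 active = activation above a cutoff set at the mean of all screened compounds plus 3 SD, cut at about 10% in these data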;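 also: 0% = DMSO wells and 100% = sodium butyrate wells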
An asterisk follows results filed as active; . = not tested or not shown.

SMILES	ssDAF-12 act	DAX1 inh-1	hcDAF12 agonist	DAX1 inh-2	hgDAF-12 ag
COc1ccccc1C(=O)NC1CCCCN(Cc2ccc(OC(F)(F)F)cc2)C1=O (centres undefined)	-1	.	-1	-1	4
Cc1cccc(NC(=O)c2cc3ccccc3c(=O)o2)n1	0	6.5*	2	2	10
O=C(CCCc1nc(-c2ccccc2)no1)NC1CCCCC1	1.1*	-1	-3	-1	0
CC(NC(=O)C12CC3CC(CC(O)(C3)C1)C2)c1ccccc1 (centres undefined)	-1	5.7*	-1	0	-2
Cc1ccc(-c2nc(C=Nc3ccccc3)c(O)o2)cc1	-1	1	1	1	7
CCn1cc(Cl)c(C(=O)Nc2nccs2)n1	0	1	6.4*	1	1
O=C(CCCc1cccs1)Nc1nc2c(s1)CCCC2	1.0*	4	4	2	5
O=C(N/N=C/c1ccccc1C(F)(F)F)c1ccc(O)cc1	0	5.0*	1	2	7
COC(=O)[C@]12C[C@H](CC(=O)N3CCCC3)C(=O)N(Cc3ccc4c(c3)OCO4)C1=C[C@H](COCc1ccccc1)O[C@@H]2C	-1	.	-2	0	-2
O=C(Nc1cccc2nsnc12)c1ccc2c(c1)OCCO2	0	1	5.6*	2	10
COc1ccc(C(CC(=O)c2ccc(C)cc2)Sc2ccccc2N)cc1 (centres undefined)	0	1	5.7*	3	6
C[C@@H]1CN([C@@H](C)CO)C(=O)c2cc(Br)cnc2O[C@H]1CN(C)C(=O)c1cccc(F)c1	-1	1	-1	0	0
Cc1ccc(C(=O)NCCC(=O)N2CCCC2)cc1	1	6.1*	5	1	13*
CSc1nc2ccc(NC(=O)C3=NNC(=O)CC3)cc2s1	0	1	5.6*	2	7
CCn1c(SCC(=O)Nc2cc(C)on2)nc2c([nH]c3ccccc32)c1=O	0	0	6.0*	1	1
Cc1ccc(SCCNC(=O)c2ccccc2F)cc1	-2	-1	0	0	1
Cc1cc(N2CCOCC2)ccc1/C=C\[N+](=O)[O-]	16*	-1	1	0	4
Cc1cccc2sc(NC(=O)c3ccc(OCC4CCCO4)cc3)nc12 (centres undefined)	-1	0	2	2	13*
CCC1CCCCN1C(=S)NN=C(C)c1ccccn1 (centres undefined)	-1	.	-1	-2	1
O=C(/C=C/c1ccco1)Nc1cccc(NC(=O)/C=C/c2ccco2)n1	-1	2	6.4*	3	11*
Cc1ccc(C(=O)NCc2ccc(F)cc2)s1	-1	1	0	0	3
CCc1cccc2c(=O)c(C(=O)N3CCCCCC3)c[nH]c12	-2	0	-1	1	-2
O=C(NCc1ccccc1)C(c1ccccc1)n1c(=O)c(-c2cc3ccccc3[nH]2)nc2ccccc21 (centres undefined)	0	.	4	2	4
CC(NC(=O)NC(N)=O)(C(F)(F)F)C(F)(F)F	-1	5.5*	-2	0	2
O=C(OCc1cn(Cc2ccc(F)cc2F)nn1)N1CCOCC1	-1	.	-1	-2	0
SMILES	ssDAF-12 act	DAX1 inh-1	hcDAF12 agonist	DAX1 inh-2	hgDAF-12 ag
COc1ccc(C(=O)NN=C2CCCC2)cc1	-1	2	1	0	3
COc1ccccc1-n1cnnc1SCC(=O)Nc1cccnc1Cl	-1	0	1	0	2
CS(=O)(=O)c1ccccc1C(=O)Nc1cc2c(cc1C(=O)O)OCCCO2	-1	5.8*	0	1	1
COC(=O)[C@@]12C[C@@H](CC(=O)NCCCN3CCCC3=O)C(=O)N(CCc3ccc(OC)c(OC)c3)C1=CCC(C)(C)C2	-1	.	1	3.8*	-4
COc1ccc(C(=O)NCc2ccc(OCCN(C)C)cc2)cc1OC	-2	0	5.6*	1	-4
Cc1cccc(Nc2nc(-c3ccc(O)c(O)c3)cs2)n1	0	1	3	1	5
CCn1nc(C)c(Br)c1-c1nc(-c2ccc(C)cc2)no1	1.0*	.	3	0	0
Cc1cc(/C=C(\C#N)C(=O)OCC(=O)Nc2ccc(OC(F)F)cc2)c(C)n1CC(C)C	-1	4	0	4.0*	8
COC(=O)C1=C(C)N(C)C(=NCc2cc(OC)c(OC)c(OC)c2)NC1c1cccc(C(F)(F)F)c1 (centres undefined)	-1	.	0	1	1
O=c1c2cc(Cl)ccc2nc(-c2ccc(Cl)c(Cl)c2)n1O	0	4.5*	4	0	0
CCc1ccc(-c2nc(CCl)cs2)cc1	0	1	6	3	12*
CC(NC(=O)C(NC(=O)OCc1ccccc1)C(C)O)C(=O)OCc1ccccc1 (centres undefined)	-1	.	0	1	5
COc1ccc(Cc2c(-c3ccccc3)nc3c4ccccc4ccn23)c(C)c1	0	.	5.6*	0	9
CCCCCCCCN1C(=O)[C@@H](CC(=O)NCc2cccc(C(F)(F)F)c2)C[C@@]2(C(=O)OC)C1=C[C@H](C(C)C)O[C@@H]2C1CC1	-1	.	-2	0	0
COc1ccc(-c2cc(NC(=O)Cc3c[nH]c4ccccc34)ccc2Nc2cccnc2)c(OC)c1	-1	.	1	-1	-2
COC(=O)[C@H]1C[C@@]2(N3CCCCC3)c3ccccc3N[C@H]2N1S(=O)(=O)c1ccc(C)cc1	-1	.	0	-1	-1
CC(COc1ccc(C#N)cc1F)CN1CCC(C(O)(c2ccccc2)c2ccccc2)CC1 (centres undefined)	-1	.	-1	0	0
C=CCN1C(=O)[C@@H](CC(=O)NCCCCc2ccccc2)[C@]2(C(=O)OC)CCCCC=C12	-2	.	0	0	1
COc1cccc(C(=O)Nc2cccc(-c3ccc(N4CCOCC4)nn3)c2)c1	-1	1	0	4.0*	5
CCOn1c(=O)c(-c2ccc(F)cc2)[n+]([O-])c2ccccc21	-1	4.8*	1	0	-2
CC(C)C(=O)OCCCN1CCC2(CCC(c3ccccc3)CC2)C1=O (centres undefined)	-1	.	-2	0	2
O=C1N=C(N2CCOCC2)SC1=C1CCCCC1	-1	6.8*	-1	0	4
Nn1c(SCC(=O)Nc2ccccc2-c2ccccc2)nnc1-c1cc(-c2ccc(Cl)cc2)n[nH]1	-1	.	-3	-1	-1
Cn1cccc1CC(=O)NN=Cc1cccc(F)c1	-2	.	-1	0	1
CCCc1cc(C(=O)Cc2nc3ccccc3s2)c(O)cc1O	0.9*	1	5.7*	1	5
CCS(=O)(=O)Nc1ccc2c(c1)C(=O)N(C)[C@@H]1CC[C@H](CC(=O)N[C@@H]3CCN(Cc4ccccc4)C3)O[C@H]1CO2	-1	.	-2	0	-2
COc1cccc(NC(=O)c2cnc(SC)nc2)c1	1.3*	0	4	0	3
O=C(Nc1cc(Br)ccc1O)c1cc(-c2ccc3c(c2)OCO3)on1	0	5.7*	5	0	5
Cn1cccc1C(=O)C(=O)Nc1ccccc1C(F)(F)F	-1	4.4*	0	2	4
Cc1nn(C)cc1/C=C/C(=O)c1ccc(O)cc1	-1	1	3	2	11*
